Inconclusive results are not listed. A call without a number means that no potency is given here. Activity calls are given as the source filed them. Calls follow the shape of the full dose curve.

In one assay the target is Acetylcholinesterase (Homo sapiens) (UniProt P22303). Nature of the assay: Acetylcholinesterase (AChE) small molecule antagonists: fluorescence cell-based qHTS assay (AID 1347398). Also: nearly all actives have a fitted effect of over 50% in size. Also: potency is read from the fitted curve at half-maximal effect. The note with it: SH-SY5Y cells; Potency: AChE activity; outcome: AChE activity; series mostly up to 115 µM. Summed up: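 Fluorimetric cell-based assay: intact SH-SY5Y cells, 30 min compound preincubation at 37 C, acetylthiocholine substrate with thiol probe Thiolite Green, 40 min RT development, fluorescence 490/520 nm.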
Chain of Acetylcholinesterase (Homo sapiens) (P22303 whole entry, looked up): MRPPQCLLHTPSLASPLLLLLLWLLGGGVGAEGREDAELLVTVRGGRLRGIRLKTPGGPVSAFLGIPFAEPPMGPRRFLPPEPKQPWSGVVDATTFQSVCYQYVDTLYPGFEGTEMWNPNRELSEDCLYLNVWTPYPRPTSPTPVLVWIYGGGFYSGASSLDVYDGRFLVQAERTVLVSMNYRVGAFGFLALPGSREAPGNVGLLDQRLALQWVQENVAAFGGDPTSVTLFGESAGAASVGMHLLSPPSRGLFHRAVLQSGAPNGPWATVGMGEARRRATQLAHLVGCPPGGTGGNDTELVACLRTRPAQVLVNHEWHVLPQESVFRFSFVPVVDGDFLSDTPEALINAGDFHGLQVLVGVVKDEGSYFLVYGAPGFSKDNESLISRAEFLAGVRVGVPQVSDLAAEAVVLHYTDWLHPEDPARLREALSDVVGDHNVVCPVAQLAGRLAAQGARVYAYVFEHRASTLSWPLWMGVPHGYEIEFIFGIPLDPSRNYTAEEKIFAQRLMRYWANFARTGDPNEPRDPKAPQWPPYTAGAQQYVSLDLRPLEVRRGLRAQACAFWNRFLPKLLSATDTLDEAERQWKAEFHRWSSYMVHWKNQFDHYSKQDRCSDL
Turning to `Nc1c(NC/C=C\COc2cc(CN3CCCCC3)ccn2)c(=O)c1=O`, the activity change, negative = inhibition is -23% [at 23.8 µM] (inactive).
Regarding `CNc1ccc(O)cc1`, the Potency is 31.7 µM (active).
The same measure, in the same setting: under `COc1ccc(N=Nc2cc(C)c(N=Nc3ccc(S(=O)(=O)O)cc3)cc2OC)cc1` stands “inactive”; under `CC(=O)O[C@H]1C[C@@H]2CC[C@@H]3[C@H](CC[C@@]4(C)[C@H]3C[C@H]([N+]3(C)CCCCC3)[C@@H]4OC(C)=O)[C@@]2(C)C[C@@H]1N1CCCCC1`, 6.92 µM (active).
The same measure, in the same setting: next, `C=CC[N+]1([C@H]2C[C@H]3[C@@H]4CC[C@H]5C[C@H](OC(C)=O)[C@@H](N6CCCCC6)C[C@]5(C)[C@H]4CC[C@]3(C)[C@H]2OC(=O)CC)CCCCC1`: 13.8 µM (active); `Cn1c(=O)cc(Oc2ccc(F)cc2F)c2cnc(NCC(C)(C)O)nc21`: 28.3 µM (active).
As to `O=C(OC[C@H]1O[C@@H](OC(=O)c2cc(O)c(O)c(OC(=O)c3cc(O)c(O)c(O)c3)c2)[C@H](OC(=O)c2cc(O)c(O)c(OC(=O)c3cc(O)c(O)c(O)c3)c2)[C@@H](OC(=O)c2cc(O)c(O)c(OC(=O)c3cc(O)c(O)c(O)c3)c2)[C@@H]1OC(=O)c1cc(O)c(O)c(OC(=O)c2cc(O)c(O)c(O)c2)c1)c1cc(O)c(O)c(OC(=O)c2cc(O)c(O)c(O)c2)c1`, the activity change, negative = inhibition was -11.1% [at 23.8 µM] (inactive).
On to `CCCCCCCCCCCCOC(=O)c1ccc(O)cc1`, for which the Potency result was “inactive”.
Turning to `C[C@H](CN1CCCC1)C(=O)c1ccc(C(F)(F)F)cc1`, the Potency entry was “inactive”.
Same read-out and setting: next, `Cc1c(C)n(Cc2ccccc2)c2ccc(C(=O)OCCN(C)C)cc12`: 13.8 µM (active).
With `CCCCOc1ccc(CC(=O)NO)cc1`, the Potency result was “inactive”.
The same measure, in the same setting: next, `O=C(O)CCN(C1(C(=O)NO)CCCC1)S(=O)(=O)c1ccc(Oc2ccc(F)cc2)cc1`: “inactive”; `CCCCCCCCCCCCCCC1CO1` (stereo not given): “inactive”.
On the same count and under the same terms, next, `O=C(O)Cc1ccc(OCCNC[C@H](O)c2ccccc2)cc1`: “inactive”; `CC(=O)S[C@H](C(=O)N[C@H]1Cc2ccccc2[C@H]2CCC[C@@H](C(=O)O)N2C1=O)C(C)C`: “inactive”.
`O=C1NCCN1CCN1CCC(c2cn(-c3ccc(F)cc3)c3ccc(Cl)cc23)CC1`: the Potency was 24.5 µM (active).
In the case of `Nc1c(N=Nc2ccc(-c3ccc(N=Nc4cc(S(=O)(=O)O)c5ccccc5c4N)cc3)cc2)cc(S(=O)(=O)O)c2ccccc12`, the Potency is 71 µM (active).
Still for that read-out and setting: next, `COc1cc(C(=O)NC2CCN(C)CC2)ccc1Nc1ncc2c(n1)N(C1CCCC1)CC(F)(F)C(=O)N2C`: 11.6 µM (active).
On the same count and under the same terms, next, `c1ccc2sc(SN(C3CCCCC3)C3CCCCC3)nc2c1`: “inactive”.
For the compound `CC1CCC(=O)C1=O` (stereo not given), the Potency result was “inactive”.

The next assay shares this target. The assay is described as follows: Acetylcholinesterase (AChE) small molecule antagonists: enzyme-based qHTS assay with human liver microsomes (AID 1347399). Also: nearly all actives have a fitted effect of over 60% in size. The note with it: Potency: qHTS inhibition; outcome: qHTS inhibition; series mostly up to 115 µM. The method, boiled down:
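Recombinant human AChE (50 mU/mL in the enzyme mix) and human liver microsomes (0.25 mg/mL final) were preincubated with compound and NADPH (0.25 mg/mL final) for 30 min at 37 C. Acetylthiocholine/DTNB was then added; thiocholine was read colorimetrically after 10 min at room temperature.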
Background: In qHTS, concentration-response curves come from the screen itself.
For the compound `CCCCCCCCCCCCCCCCC(C(=O)O)C(O)(CC(=O)O)C(=O)O` (stereo not given), the Potency result was “inactive”.
Still for that read-out and setting: next, `Oc1c(Cl)cc(Cl)c(Cl)c1Cc1c(O)c(Cl)cc(Cl)c1Cl`: “inactive”; `CCOC(=O)c1nc(C(Cl)(Cl)Cl)n(-c2ccc(Cl)cc2Cl)n1`: “inactive”.
As for `CCCCCCCCCCCCOCCOS(=O)(=O)O`, the Potency entry is “inactive”.
As to `CCCCC(CC)CNC(=O)CC(C)OC(=O)CCC(=O)O` (stereo not given), the Potency entry is “inactive”.
For the compound `C1CCC2(CCCCO2)OC1`, the Potency entry was “inactive”.
`CCCCCCCCCCCCCCCCCCOS(=O)(=O)O`: the Potency entry is “inactive”.
Turning to `CN(C)CCOc1ccc(/C(=C(/CCCl)c2ccccc2)c2ccccc2)cc1`, the Potency entry is “inactive”.
As to `CC(C)CCCCCCCCCCCCCCC(=O)O`, the Potency entry is “inactive”.
As to `O=S(=O)(c1ccc(OCc2ccccc2)cc1)c1ccccc1O`, the Potency result is “inactive”.
With `COC(C(=O)O)c1ccccc1` (stereo not given), the Potency entry was “inactive”.
For the compound `NC(=O)C1(N2CCCCC2)CCN(CCCN2c3ccccc3CCc3ccc(Cl)cc32)CC1`, the Potency entry was “inactive”.
Consider `COc1cc2nc(N3CCN(C(=O)C4CCCO4)CC3)nc(N)c2cc1OC` (stereo not given), for which the Potency result was “inactive”.
In the case of `O=C(Nc1ccc(Cl)c(Cl)c1)c1cc(Cl)cc(Cl)c1O`, the Potency entry is “inactive”.
Same read-out and setting: under `CCCCCCCCOC(=O)c1cc(O)c(O)c(O)c1` stands “inactive”.
With `CCCN(CCc1cccs1)[C@H]1CCc2c(O)cccc2C1`, the Potency result was “inactive”.
`CCOC(=O)COc1cc(-n2ncc(C(F)(F)F)c(C)c2=O)c(F)cc1Cl`: the Potency entry is “inactive”.
Take `CCN1/C(=C/C=C/c2sc3ccccc3[n+]2CC)Sc2ccccc21`: the activity change, negative = inhibition is 4.36% [at 23.6 µM] (inactive).
Turning to `CC(C)(C)c1ccc(N)cc1`, the Potency entry was “inactive”.
Same read-out and setting: under `O=C(Nc1ccc(S(=O)(=O)N2CCOCC2)cc1)c1cc(Cl)ccc1NS(=O)(=O)c1ccc(Cl)s1` stands “inactive”.
Consider `Nc1c(NC/C=C\COc2cc(CN3CCCCC3)ccn2)c(=O)c1=O`, for which the activity change, negative = inhibition is 0.669% [at 23.6 µM] (inactive).
With `CNc1ccc(O)cc1`, the Potency entry is “inactive”.
For `COc1ccc(N=Nc2cc(C)c(N=Nc3ccc(S(=O)(=O)O)cc3)cc2OC)cc1`, the Potency entry was “inactive”.
Consider `CC(=O)O[C@H]1C[C@@H]2CC[C@@H]3[C@H](CC[C@@]4(C)[C@H]3C[C@H]([N+]3(C)CCCCC3)[C@@H]4OC(C)=O)[C@@]2(C)C[C@@H]1N1CCCCC1`, for which the Potency entry was “inactive”.
On the same count and under the same terms, under `C=CC[N+]1([C@H]2C[C@H]3[C@@H]4CC[C@H]5C[C@H](OC(C)=O)[C@@H](N6CCCCC6)C[C@]5(C)[C@H]4CC[C@]3(C)[C@H]2OC(=O)CC)CCCCC1` stands “inactive”; under `Cn1c(=O)cc(Oc2ccc(F)cc2F)c2cnc(NCC(C)(C)O)nc21`, “inactive”.
As to `O=C(OC[C@H]1O[C@@H](OC(=O)c2cc(O)c(O)c(OC(=O)c3cc(O)c(O)c(O)c3)c2)[C@H](OC(=O)c2cc(O)c(O)c(OC(=O)c3cc(O)c(O)c(O)c3)c2)[C@@H](OC(=O)c2cc(O)c(O)c(OC(=O)c3cc(O)c(O)c(O)c3)c2)[C@@H]1OC(=O)c1cc(O)c(O)c(OC(=O)c2cc(O)c(O)c(O)c2)c1)c1cc(O)c(O)c(OC(=O)c2cc(O)c(O)c(O)c2)c1`, the activity change, negative = inhibition was -0.451% [at 23.6 µM] (inactive).
For `CCCCCCCCCCCCOC(=O)c1ccc(O)cc1`, the Potency entry was “inactive”.
The same measure, in the same setting: under `C[C@H](CN1CCCC1)C(=O)c1ccc(C(F)(F)F)cc1` stands “inactive”.
`Cc1c(C)n(Cc2ccccc2)c2ccc(C(=O)OCCN(C)C)cc12`: the Potency result is “inactive”.
As for `CCCCOc1ccc(CC(=O)NO)cc1`, the Potency result was “inactive”.
Same read-out and setting: under `O=C(O)CCN(C1(C(=O)NO)CCCC1)S(=O)(=O)c1ccc(Oc2ccc(F)cc2)cc1` stands “inactive”; under `CCCCCCCCCCCCCCC1CO1` (stereo not given), “inactive”.
In the case of `O=C(O)Cc1ccc(OCCNC[C@H](O)c2ccccc2)cc1`, the Potency result is “inactive”.
Same read-out and setting: under `CC(=O)S[C@H](C(=O)N[C@H]1Cc2ccccc2[C@H]2CCC[C@@H](C(=O)O)N2C1=O)C(C)C` stands “inactive”; under `O=C1NCCN1CCN1CCC(c2cn(-c3ccc(F)cc3)c3ccc(Cl)cc23)CC1`, “inactive”.
On the same count and under the same terms, next, `Nc1c(N=Nc2ccc(-c3ccc(N=Nc4cc(S(=O)(=O)O)c5ccccc5c4N)cc3)cc2)cc(S(=O)(=O)O)c2ccccc12`: “inactive”; `COc1cc(C(=O)NC2CCN(C)CC2)ccc1Nc1ncc2c(n1)N(C1CCCC1)CC(F)(F)C(=O)N2C`: “inactive”.
As to `c1ccc2sc(SN(C3CCCCC3)C3CCCCC3)nc2c1`, the Potency result is “inactive”.
For the compound `CC1CCC(=O)C1=O` (stereo not given), the Potency result was “inactive”.

For the origin of these results see PubChem BioAssay (Tox21).
